Inconclusive results are not listed. The source made the active and inactive calls. Unless noted, the call rests on the fitted dose curve.

The target of test [1] is Lysosomal acid glucosylceramidase (Homo sapiens) (UniProt P04062). Put plainly: Glucocerebrosidase-p2 (AID 348; in the data active means potency below about 10 µM; further: potency means the concentration at half of the fitted maximal effect). Particulars: purified GBA, blue fluorogenic substrate, 40 min. An outline of the steps:
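Compounds titrated from 0.6 nM upwards against 0.2 nM enzyme in pH 5.9 citric acid/KH2PO4, taurocholate, tween-20; blue fluorogenic substrate 80 uM, 40 min room temperature, stopped and read Ex 365/Em 440 for AC50.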

Test [2] in a line: AP1 Signaling Pathway (AID 357; active means well fitted curve in either direction with a large enough effect, not every such curve was filed as active; further: on the % scale 0 is the no-effect control and ±100 the full control effect). Conditions: ME-180 AP-1-bla reporter, EGF-induced, beta-lactamase ratio, 5 h; at 7.69 µM (top of the series) unless noted. An outline of the steps: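 Read-out was the 460nm/530nm emission ratio (excitation 405nm) after CCF4 loading for 2.5 hours at room temperature. Cells carried an AP-1-driven beta-lactamase reporter, were stimulated with EC50 EGF plus compound for 5 hours, and AC50 values came from titrations.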

The target in test [3] is Glucocorticoid receptor (Homo sapiens) (UniProt P04150). As to the kind of experiment: GR-EFC Redistribution (AID 451). Further: potency means the concentration at half of the fitted maximal effect. Particulars: CHO-K1 GR-EFC translocation, beta-gal luminescence, 2 h. A digest of the protocol:
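CHO-K1 cells expressing nuclear EA and GR-ED fragments of b-gal; compounds titrated up to 46 uM final, 2 h at 37 C. GR nuclear translocation read as complemented b-gal luminescence after 1 h RT detection.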

The target in test [4] is Mitogen-activated protein kinase 10 (Mus musculus) (UniProt Q61831). As to the kind of experiment: JNK3 AlphaScreen Assay (AID 530; active means well fitted curve in either direction with a large enough effect, not every such curve was filed as active;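 further: kinase came from lysate of stimulated human HepG2 cells; signal reports phosphorylation of biotinylated GST-cJun 1-79 at Ser73 with 10 µM ATP; on the % scale 0 is the no-effect control and ±100 the full control effect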). Conditions: JNK3 lysate, c-Jun phosphorylation; series mostly up to 57.1 µM. An outline of the steps:
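Pre-activated (IL-1β/TNFα) JNK3 in HepG2 lysates phosphorylates biotin-GST-cJun(1-79), 10 uM ATP; anti-phospho-cJun(Ser73) AlphaScreen read at room temperature, pH 7.6 Tris buffer. Compounds pre-incubated 15 min as titrations.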
(Bead proximity is the source of the signal in Alpha formats.)

Test [5] addresses 3',5'-cyclic-AMP phosphodiesterase 4B (Homo sapiens) (UniProt Q07343). As to the kind of experiment: qHTS Assay for Inhibitors of PDE-IV (AID 607; active means well fitted activation curve with a large enough effect in the main read-out, with a control signal flat, not every such curve was filed as active; further: % of control where 0% means no effect). Particulars: HEK293 ACTOne CNG channel cells, membrane potential fluorescence; series mostly up to 22.9 µM. An outline of the steps:
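ACTOne HEK293 cells carry a modified cAMP-gated CNG channel and express endogenous PDE4; plated 1000 cells/well, compounds up to 22.9 uM final. Membrane-potential dye fluorescence (ex 535/em 590) was read; parental cells received 10 uM forskolin + 100 uM RO 20-1724.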
On the technique in general: In qHTS, concentration-response curves come from the screen itself.

Test [6] in a line: qHTS Assay for Lipid Storage Modulators (AID 1519). Particulars: Drosophila S3 cells, BODIPY lipid droplet/cell ratio, laser cytometry, cells loaded with oleic acid; for activity change, negative = inhibition: at 57.5 µM (top of the series). An outline of the steps:
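Cells seeded at 5,000 per well were treated with compounds over a concentration series and loaded with oleic acid (400 uM, as added). Lipid droplet fluorescence (488 nm excitation, 500-530 nm channel) was read by laser-scanning cytometry and normalized to 20 uM Triacsin C.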

Test [7] in a line: Primary qHTS for small molecule stabilizers of the endoplasmic reticulum resident proteome: Secreted ER Calcium Modulated Protein (SERCaMP) assay (AID 1508630; active means well fitted curve in the direction sought with a large enough effect; an effect the other way counts as inactive or inconclusive; further: on the % scale 0 is the no-effect control and ±100 the full control effect). Conditions: SH-SY5Y GLuc-SERCaMP (Gaussia luciferase released on ER calcium loss) secretion, thapsigargin, luminescence; series mostly up to 38.4 µM. An outline of the steps: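 GLuc-SERCaMP-expressing SH-SY5Y cells, pretreated 16 h with compound, are challenged with thapsigargin to empty ER calcium stores; after 4 h, coelenterazine is added directly to the medium and luminescence is imaged.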

Test [8] in a line: Stat Signaling Pathway (AID 446; active means well fitted curve in either direction with a large enough effect, not every such curve was filed as active;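 further: ME-180 cervical cancer cells given 40 pM IL-6 alongside compound; SIE-controlled beta-lactamase reporter measured as 460/530 nm FRET emission ratio; on the % scale 0 is the no-effect control and ±100 the full control effect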). Particulars: ME-180 SIE beta-lactamase reporter, IL-6 stimulated, 5 h; at 7.69 µM (top of the series) unless noted. A digest of the protocol: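 ME-180 SIE-bla cells; overnight plating; cpd + IL-6 40 pM, 5 h, 37 C; LiveBLAzer 2.5 h RT; 460/530 nm emission ratio. Normalized to 300 pM IL-6 and 125 nM JAK inhibitor controls.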
A short description of test [9]: qHTS Assay for Identification of Small Molecule Agonists for Hypoxia Response Element Signaling Pathway (AID 914; active means well fitted activation curve with a large enough effect in the signal ratio, with a control signal flat, not every such curve was filed as active; the % refers to the signal ratio; further: potency means the concentration at half of the fitted maximal effect; on activation: % of control where 0% means no effect). Particulars: ME-180 (cervical carcinoma) HRE-bla reporter, beta-lactamase ratio, CoCl2, 17 h; activation: stronger effect = higher value. A digest of the protocol: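 Read-out: CCF4 FRET ratio of 460nm to 530nm emission (excitation 405nm) after 2.5 hours at room temperature, taken from HRE-bla ME-180 cells that had been exposed to compound and EC50 CoCl2 for 17 hours.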

Test [10] deals with Cytochrome P450 1A2 (Homo sapiens) (UniProt P05177). As to the kind of experiment: p450-cyp1a2 (AID 410). Further: potency means the concentration at half of the fitted maximal effect. Conditions: recombinant CYP1A2, luciferin-ME demethylation, luminescence; series mostly up to 57 µM. An outline of the steps:
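Luminescent readout of luciferin formed from Luciferin-ME by human CYP1A2; data normalized against complete inhibition by 57 uM furafylline. Enzyme 20nM, substrate 100uM at Km, 100mM KPO4 buffer, 60 min reaction at room temperature.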

A short description of test [11]: NFAT Signaling Pathway (AID 444; active means well fitted curve in either direction with a large enough effect, not every such curve was filed as active). Particulars: Jurkat NFAT-bla M1, carbachol, beta-lactamase ratio, 5 h; at 7.69 µM (top of the series) unless noted. An outline of the steps: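 Jurkat cells with NFAT-driven β-lactamase reporter and co-expressed M1 receptor, stimulated with carbachol (final 1 uM, ~EC50), compound titration, 5 h at 37 °C. CCF4 loaded 1 h at RT; 460/530 nm ratio gave %activity and AC50.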

Test [12] deals with Glucocorticoid receptor (Homo sapiens) (UniProt P04150). As to the kind of experiment: GR-GFP Redistribution (AID 450;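 active means compounds whose dose series gives a full or clear partial fitted curve of increased nuclear translocation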; further: potency means the concentration at half of the fitted maximal effect). Conditions: U2OS GR-GFP nuclear translocation, laser cytometry, 2 h.
Sequence of Glucocorticoid receptor (Homo sapiens) (P04150 whole entry, looked up, the tested form may be a part): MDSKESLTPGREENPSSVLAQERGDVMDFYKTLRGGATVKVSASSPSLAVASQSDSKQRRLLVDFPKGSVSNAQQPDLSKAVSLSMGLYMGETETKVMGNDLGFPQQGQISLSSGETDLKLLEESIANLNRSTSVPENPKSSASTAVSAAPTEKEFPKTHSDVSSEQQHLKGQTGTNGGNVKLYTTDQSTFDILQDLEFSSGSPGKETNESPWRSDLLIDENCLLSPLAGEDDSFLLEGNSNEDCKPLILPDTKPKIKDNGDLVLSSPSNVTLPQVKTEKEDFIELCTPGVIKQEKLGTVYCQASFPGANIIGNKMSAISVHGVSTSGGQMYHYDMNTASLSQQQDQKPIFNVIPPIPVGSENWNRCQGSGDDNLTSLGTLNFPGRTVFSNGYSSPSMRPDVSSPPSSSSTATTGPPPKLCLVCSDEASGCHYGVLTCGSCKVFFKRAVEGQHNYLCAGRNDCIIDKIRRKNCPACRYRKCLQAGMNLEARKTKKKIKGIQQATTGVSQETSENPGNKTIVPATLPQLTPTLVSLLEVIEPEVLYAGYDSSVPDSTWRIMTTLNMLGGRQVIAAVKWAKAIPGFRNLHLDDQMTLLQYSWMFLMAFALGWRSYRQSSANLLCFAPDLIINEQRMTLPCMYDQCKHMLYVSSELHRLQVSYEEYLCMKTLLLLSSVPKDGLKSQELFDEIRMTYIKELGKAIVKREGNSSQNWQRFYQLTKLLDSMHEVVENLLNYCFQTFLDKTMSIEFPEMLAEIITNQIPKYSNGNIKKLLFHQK
Test [13] concerns the target Cytochrome P450 3A4 (Homo sapiens) (UniProt P08684). Put plainly: qHTS Assay for Inhibitors and Substrates of Cytochrome P450 3A4 (AID 884; active means well fitted curve in the direction sought with a large enough effect; an effect the other way counts as inactive or inconclusive; further: potency means the concentration at half of the fitted maximal effect; nearly all actives have a fitted effect of over 50% in size). Conditions: recombinant CYP3A4, Luciferin-PPXE luminescence; series mostly up to 57.1 µM. An outline of the steps:
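20 nM human CYP3A4 with 25 uM Luciferin-PPXE (at KM) in 200 mM KPO4, preincubated 10 min with compound; NADPH regeneration started a 60 min RT reaction. Luciferin detected by luminescence, normalized to 57 uM ketoconazole as full inhibition.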

Test [14] has the same target. Put plainly: qHTS Assay for Activators of Cytochrome P450 3A4 (AID 885; active means well fitted curve in the direction sought with a large enough effect; an effect the other way counts as inactive or inconclusive; further: nearly all actives have a fitted effect of over 65% in size). Conditions: recombinant CYP3A4, Luciferin-PPXE luminescence, 60 min; series mostly up to 57.1 µM. A digest of the protocol:
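20nM CYP3A4 + 25uM Luciferin-PPXE (=KM), 200mM KPO4; cpd 10 min RT; NADPH regen, 60 min RT; stop w/ detection buffer, 20 min; luminescence. Normalized to 57 uM ketoconazole.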

The nature of test [15]: Confirmation and Secondary Assay for Modulators of Hemoglobin Beta Chain Splicing at IVS2 654 locus (AID 910; active means well fitted curve in the direction sought with a large enough effect; an effect the other way counts as inactive or inconclusive;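 further: HeLa cells stably carrying EGFP split by mutant beta-globin IVS2-654 intron; % of control where 0% means no effect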). Particulars: HeLa EGFP-654 splicing reporter, GFP fluorescence, 48 h; series mostly up to 38.3 µM. A digest of the protocol:
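HeLa cells stably expressing EGFP interrupted by β-globin IVS2-654 intron, seeded overnight in Opti-MEM/2% FCS, then treated 2 days at 37 °C. Restored splicing read as total peak GFP intensity per well by laser scanning cytometry (488 nm excitation, 500–520 nm emission); 500 nM antisense PNA as control.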

Test [16] concerns the target Cytochrome P450 2C19 (Homo sapiens) (UniProt P33261). As to the kind of experiment: qHTS Assay for Inhibitors and Substrates of Cytochrome P450 2C19 (AID 899; active means well fitted curve in the direction sought with a large enough effect; an effect the other way counts as inactive or inconclusive; further: potency means the concentration at half of the fitted maximal effect; nearly all actives have a fitted effect of over 60% in size). Conditions: recombinant CYP2C19, luciferin-H EGE luminescence; series mostly up to 57.1 µM. An outline of the steps:
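Luminescent read-out of luciferin formed from Luciferin-H EGE (10uM, equal to KM). Enzyme 5nM in 50mM KPO4; compound added, 10 min at 37C, then NADPH regenerating system for 60 min at 37C. Full inhibition defined by 57uM ketoconazole.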

Test [17] is described as follows: Confirmation and Secondary Assay for Modulators of Hemoglobin Beta Chain Splicing at IVS2 705 locus (AID 930; active means well fitted curve in the direction sought with a large enough effect; an effect the other way counts as inactive or inconclusive;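 further: HeLa cells stably expressing the EGFP-705 splicing reporter; GFP fluorescence per well restored by corrected splicing of the IVS2-705 intron in EGFP; % of control where 0% means no effect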). Conditions: HeLa EGFP-705 splicing reporter, GFP fluorescence, 48 h; series mostly up to 38.3 µM. An outline of the steps: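 HeLa EGFP-705 reporter; 500 cells/well, o/n 37C 5% CO2; cpd 2 d; 488 ex/500-520 em laser scan; total peak GFP intensity/well. Ref: 500 nM […] antisense PNA.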

Test [18] addresses Ubiquitin carboxyl-terminal hydrolase 1 (Homo sapiens) (UniProt O94782). Put plainly: Inhibitors of USP1/UAF1: Pilot qHTS (AID 504865; active means well fitted curve in the direction sought with a large enough effect; an effect the other way counts as inactive or inconclusive;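 further: rhodamine fluorescence freed from ubiquitin-rhodamine substrate followed over time; top concentration of the series differs between compounds; on the % scale 0 is the no-effect control and ±100 the full control effect; nearly all actives have a fitted effect of over 35% in size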). Conditions: purified USP1/UAF1, Ub-rhodamine cleavage fluorescence; series mostly up to 54.9 µM. An outline of the steps:
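USP1/UAF1 complex (1nM) preincubated with compound 15 min at room temperature, then Ub-Rho substrate (150nM final) added. Fluorescence read kinetically at 480/540 nm, 6 reads every 60 seconds. Buffer: 50mM HEPES pH 7.8, 0.5mM EDTA, 0.1 mg/ml BSA, 1mM TCEP, 0.01% Tween-20.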

The mark [19] stands for this setting: measured here: cell count channel max response.
Where [20] appears, read: measured here: lipid channel max response.

Sequence of Cytochrome P450 1A2 (Homo sapiens) (P05177 whole entry, looked up): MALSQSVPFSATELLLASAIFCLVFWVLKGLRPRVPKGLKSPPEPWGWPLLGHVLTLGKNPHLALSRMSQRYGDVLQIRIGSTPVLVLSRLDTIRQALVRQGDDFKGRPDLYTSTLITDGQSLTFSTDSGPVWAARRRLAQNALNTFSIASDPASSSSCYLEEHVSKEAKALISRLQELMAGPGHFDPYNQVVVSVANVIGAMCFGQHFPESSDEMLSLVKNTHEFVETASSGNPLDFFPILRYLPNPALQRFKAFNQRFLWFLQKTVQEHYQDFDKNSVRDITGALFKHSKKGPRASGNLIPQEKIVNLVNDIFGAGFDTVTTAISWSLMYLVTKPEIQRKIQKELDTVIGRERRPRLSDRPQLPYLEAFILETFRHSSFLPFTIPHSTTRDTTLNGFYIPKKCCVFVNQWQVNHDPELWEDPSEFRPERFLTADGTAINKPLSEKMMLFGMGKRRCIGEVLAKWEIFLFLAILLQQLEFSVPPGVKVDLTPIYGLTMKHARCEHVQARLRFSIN
Sequence of 3',5'-cyclic-AMP phosphodiesterase 4B (Homo sapiens) (Q07343 whole entry, looked up): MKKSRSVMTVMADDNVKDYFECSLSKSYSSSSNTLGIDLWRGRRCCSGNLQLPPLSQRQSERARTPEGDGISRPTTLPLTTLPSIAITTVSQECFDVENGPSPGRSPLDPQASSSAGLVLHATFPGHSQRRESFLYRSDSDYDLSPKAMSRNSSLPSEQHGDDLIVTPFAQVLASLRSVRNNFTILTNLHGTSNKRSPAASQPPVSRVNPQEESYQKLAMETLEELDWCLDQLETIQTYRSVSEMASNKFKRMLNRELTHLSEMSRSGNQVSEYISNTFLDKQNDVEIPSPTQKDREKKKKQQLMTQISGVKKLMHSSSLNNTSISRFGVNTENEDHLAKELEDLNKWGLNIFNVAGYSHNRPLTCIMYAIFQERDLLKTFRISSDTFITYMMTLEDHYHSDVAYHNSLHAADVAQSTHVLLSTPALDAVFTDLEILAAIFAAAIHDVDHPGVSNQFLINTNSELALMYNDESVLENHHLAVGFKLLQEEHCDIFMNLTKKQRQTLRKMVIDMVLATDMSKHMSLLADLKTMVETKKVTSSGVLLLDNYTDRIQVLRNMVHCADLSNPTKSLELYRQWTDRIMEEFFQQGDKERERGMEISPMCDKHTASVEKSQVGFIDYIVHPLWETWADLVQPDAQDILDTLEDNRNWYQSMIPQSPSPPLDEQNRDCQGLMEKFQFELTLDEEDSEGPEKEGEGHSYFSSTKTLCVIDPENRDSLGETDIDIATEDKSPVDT
Sequence of Lysosomal acid glucosylceramidase (Homo sapiens) (P04062 whole entry, looked up): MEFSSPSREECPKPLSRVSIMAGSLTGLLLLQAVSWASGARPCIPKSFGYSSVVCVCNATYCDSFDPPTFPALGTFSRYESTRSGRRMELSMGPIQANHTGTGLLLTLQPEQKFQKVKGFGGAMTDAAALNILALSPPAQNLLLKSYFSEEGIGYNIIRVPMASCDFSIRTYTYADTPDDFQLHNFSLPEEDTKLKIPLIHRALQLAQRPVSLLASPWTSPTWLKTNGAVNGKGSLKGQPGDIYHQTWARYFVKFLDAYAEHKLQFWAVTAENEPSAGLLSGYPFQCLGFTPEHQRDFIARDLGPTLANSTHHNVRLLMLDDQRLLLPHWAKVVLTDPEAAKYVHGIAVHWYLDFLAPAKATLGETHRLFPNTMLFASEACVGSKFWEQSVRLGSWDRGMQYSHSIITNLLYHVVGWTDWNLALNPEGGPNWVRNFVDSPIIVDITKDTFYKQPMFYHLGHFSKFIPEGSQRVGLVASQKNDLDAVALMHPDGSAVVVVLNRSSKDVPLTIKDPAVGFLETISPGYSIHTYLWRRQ
Sequence of Cytochrome P450 3A4 (Homo sapiens) (P08684 whole entry, looked up): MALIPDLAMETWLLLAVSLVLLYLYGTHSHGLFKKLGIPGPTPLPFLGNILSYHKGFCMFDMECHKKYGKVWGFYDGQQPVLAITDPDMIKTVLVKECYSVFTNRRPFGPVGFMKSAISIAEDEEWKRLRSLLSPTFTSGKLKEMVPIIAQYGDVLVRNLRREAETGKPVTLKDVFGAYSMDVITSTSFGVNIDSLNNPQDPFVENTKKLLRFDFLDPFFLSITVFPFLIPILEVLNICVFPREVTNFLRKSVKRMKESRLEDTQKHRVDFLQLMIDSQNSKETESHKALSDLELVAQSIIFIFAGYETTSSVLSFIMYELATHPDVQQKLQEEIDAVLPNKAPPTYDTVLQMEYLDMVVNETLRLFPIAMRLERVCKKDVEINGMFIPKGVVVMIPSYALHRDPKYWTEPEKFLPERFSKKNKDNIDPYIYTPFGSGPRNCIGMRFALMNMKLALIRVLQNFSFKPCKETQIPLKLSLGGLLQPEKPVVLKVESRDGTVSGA
Sequence of Ubiquitin carboxyl-terminal hydrolase 1 (Homo sapiens) (O94782 whole entry, looked up): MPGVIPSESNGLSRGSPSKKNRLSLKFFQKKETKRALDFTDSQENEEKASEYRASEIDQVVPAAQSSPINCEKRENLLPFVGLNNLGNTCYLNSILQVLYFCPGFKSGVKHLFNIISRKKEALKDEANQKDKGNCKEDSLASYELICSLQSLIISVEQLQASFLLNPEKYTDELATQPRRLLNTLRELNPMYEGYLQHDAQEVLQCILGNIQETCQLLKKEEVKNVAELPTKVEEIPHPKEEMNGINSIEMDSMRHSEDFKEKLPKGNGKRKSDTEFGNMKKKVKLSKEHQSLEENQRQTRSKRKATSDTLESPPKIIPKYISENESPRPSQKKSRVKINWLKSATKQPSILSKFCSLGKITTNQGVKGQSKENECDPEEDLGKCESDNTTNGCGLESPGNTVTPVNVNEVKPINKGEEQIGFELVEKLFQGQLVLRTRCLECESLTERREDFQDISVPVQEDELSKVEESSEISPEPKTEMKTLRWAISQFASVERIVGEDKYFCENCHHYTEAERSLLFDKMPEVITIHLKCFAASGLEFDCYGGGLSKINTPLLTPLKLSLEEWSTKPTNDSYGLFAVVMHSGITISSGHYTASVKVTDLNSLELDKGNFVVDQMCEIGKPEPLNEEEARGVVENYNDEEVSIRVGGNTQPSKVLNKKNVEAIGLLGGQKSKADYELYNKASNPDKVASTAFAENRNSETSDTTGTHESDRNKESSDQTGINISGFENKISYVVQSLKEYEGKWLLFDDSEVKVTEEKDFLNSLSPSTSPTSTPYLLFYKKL
Sequence of Cytochrome P450 2C19 (Homo sapiens) (P33261 whole entry, looked up): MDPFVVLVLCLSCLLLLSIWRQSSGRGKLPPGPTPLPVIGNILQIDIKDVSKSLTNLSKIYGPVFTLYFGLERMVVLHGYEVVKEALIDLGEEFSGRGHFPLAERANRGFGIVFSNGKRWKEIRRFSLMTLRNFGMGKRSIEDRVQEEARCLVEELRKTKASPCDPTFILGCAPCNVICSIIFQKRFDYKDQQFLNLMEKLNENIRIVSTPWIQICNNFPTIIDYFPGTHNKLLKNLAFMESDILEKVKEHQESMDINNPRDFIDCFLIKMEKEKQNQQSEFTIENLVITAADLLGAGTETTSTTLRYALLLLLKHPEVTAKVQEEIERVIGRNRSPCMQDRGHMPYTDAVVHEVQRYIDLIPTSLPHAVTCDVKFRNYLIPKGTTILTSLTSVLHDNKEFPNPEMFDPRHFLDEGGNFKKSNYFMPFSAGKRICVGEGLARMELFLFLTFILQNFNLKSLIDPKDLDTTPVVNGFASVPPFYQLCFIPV

In the case of `COc1ccccc1CN1CCCC2(CCN(C(=O)c3cc(C(F)(F)F)cc(C(F)(F)F)c3)CC2)C1`, the Potency is > 11.4 µM (inactive) in test [1] and > 46 µM (inactive) in test [3]. Besides, the activity change, negative = inhibition in [2] was 16.7% (inactive); in test [6], 3.12% (inactive). The Potency result in test [4] and in test [5] was “inactive” each time. Further, the max response was -3.38% in test [6] (setting [19]) and 1.79% in [6] (setting [20]). Besides, the outcome in test [7] was inactive.

With `CC(C)CN1CC2(CCN(S(=O)(=O)c3ccccc3)CC2)C1`, the Potency was > 11.4 µM (inactive) in test [1] and > 46 µM (inactive) in [3]. In addition, the activity change, negative = inhibition in [2] is 6.33% (inactive); in test [6], -0.648% (inactive). Moreover, the activity, negative = inhibition in [8] is -2.48% (inactive). The Potency result in test [4] and in [5] was “inactive” throughout. The activation in test [9] was 6.29% (inactive). For the same compound, the results for the max response in test [6] (setting [19]) and in [6] (setting [20]) were -17.9% and -14.3%, respectively. Further, the outcome in test [7] was inactive.

As for `c1cncc(CNc2nc(-c3ccc4c(c3)OCO4)nc3ccccc23)c1`, the Potency in test [1] was > 11.4 µM (inactive); in test [10] it was 0.1 µM (active); in [12] it was > 46 µM (inactive); in test [3], > 46 µM (inactive); in test [13] it was 0.316 µM (active). Moreover, the activity change, negative = inhibition in test [11] is -3.4% (inactive); in test [6], 6.87% (inactive). The activity, negative = inhibition in test [8] is -7.26% (inactive). In addition, the Potency result in [4], in test [14] and in test [15] was “inactive” throughout. The max response in test [6] (setting [19]) came to 10.1%; in [6] (setting [20]), 18%. Also, the outcome in test [7] was inactive.

Take `Cc1noc(C)c1-c1ccc2ncnc(N(C)Cc3ccco3)c2c1`: the Potency was > 11.4 µM (inactive) in [1]; 2.51 µM (active) in test [10]; > 46 µM (inactive) in [12]; > 46 µM (inactive) in test [3]; 5.01 µM (active) in test [16]; 1.58 µM (active) in test [9]. In addition, the Potency entry in test [4], in test [14], in [15] and in test [18] was “inactive” in each case. Further, the result in test [17] and in [7] was inactive. In addition, the activity change, negative = inhibition in test [6] was 2.4% (inactive). For the same compound, the max response was 23.8% in test [6] (setting [19]) and 25.4% in test [6] (setting [20]).

In the case of `CCNc1ncc2ncc(=O)n(C[C@H]3CCCO3)c2n1`, the Potency in test [1] is > 11.4 µM (inactive); in test [10], 10 µM (active); in test [12], > 9.22 µM (inactive); in [3], > 46 µM (inactive). Further, the activity change, negative = inhibition in test [11] is -20% (inactive); in test [6] it was 1.57% (inactive). Also, in test [4], the Potency result was “inactive”. Besides, the max response in [6] (setting [19]) was 16.3%; in test [6] (setting [20]), 17.2%. Also, the result in test [7] was inactive.

Turning to `Cn1cccc1C(=O)N1CCC2(CCCN(C(=O)Nc3cccc(F)c3)C2)CC1`, the Potency in [1] was > 11.4 µM (inactive); in [3], > 46 µM (inactive). Moreover, the activity change, negative = inhibition in test [2] is -15.3% (inactive); in test [6] it was 5.97% (inactive). The Potency result in test [4], in test [5] and in [14] was “inactive” in each case. Also, the max response is -2.38% in [6] (setting [19]) and 6.22% in [6] (setting [20]). For the same compound, the result in test [7] was inactive.

`O=C(c1cccc(F)c1)N1CCC2(CCCN(c3ccccn3)C2)CC1`: the Potency in test [1] was > 11.4 µM (inactive); in test [3], > 46 µM (inactive). The activity change, negative = inhibition in test [2] was -14% (inactive); in test [6], 6.75% (inactive). The activity, negative = inhibition in test [8] was -2.13% (inactive). Further, the Potency result in test [4] and in test [5] was “inactive” in each case. Moreover, the activation in test [9] is -10.7% (inactive). The figures for the max response in [6] (setting [19]) and in test [6] (setting [20]) were 9.06% and 21.3%, respectively. The result in [7] was inactive.

The values above are taken from PubChem BioAssay (NCATS).
